According to the supplement of paper PMC3484114:
± gives the standard deviation.

The compounds below were run on OVCAR-3-derived ovarian cancer stem-like cells (spheroids) (assay: cell growth relative to untreated control; higher = more growth (less inhibition)). Details: 2.29 µM; 96 h.
Summary of the method: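 Percent growth was calculated against untreated wells once blanks were subtracted and Grubbs outliers removed. The cells were OVCAR-3 spheroid-derived stem-like cells, trypsinized and plated at 50,000 cells/mL in stem cell medium on ultra-low attachment 96-well plates for a 24 h preincubation. They were then exposed to compounds at 2.29 uM for 96 h at 37°C, 5% CO2, in 4 replicate wells, and viability was measured by TOX8 resazurin fluorescence (ex 560/em 590 nm) after 4 h.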
`O=C1CCC(c2ccccc2)=NN1c1nc2ccccc2s1` gave a cell growth of 39.3 ± 10%.
`O=C1c2cccc(O)c2C(=O)c2c(O)cccc21` gave a cell growth of 68.8 ± 19%.
`COc1nc(N)nc2nc[nH]c12` gave a cell growth of 91.9 ± 17%.
`CCN(CC)c1ccc2cc3ccc(=[N+](CC)CC)cc-3oc2c1` was tested, and the cell growth was 45.5 ± 10%.
With `N[C@H](C(=O)O)[C@@H]1CC(Cl)=NO1` the cell growth was 85.3 ± 21%.
Compound `C=C(C#N)C(=O)OCC(CC)CC.C=C(C#N)C(=O)OCC(CC)CC.CS(C)=O.CS(C)=O.Nc1c(N=Nc2ccc(-c3ccc(N=Nc4cc(S(=O)(=O)[O-])c5ccccc5c4N)cc3)cc2)cc(S(=O)(=O)[O-])c2ccccc12.[Pt+2]` has a cell growth of 107 ± 14%.
`C=C(C)[C@@H]1CC[C@]2(CO)CC[C@]3(C)[C@H](CC[C@@H]4[C@@]5(C)CC[C@H](O)C(C)(C)[C@@H]5CC[C@]43C)[C@@H]12` showed a cell growth of 90 ± 24%.
`O=C1c2ccccc2C(=O)C1C(c1ccc([N+](=O)[O-])cc1)C1C(=O)c2ccccc2C1=O` was tested, and the cell growth was 83.3 ± 24%.
`Cc1cc2cc3cc(C)c(N)cc3nc2cc1N` was tested, and the cell growth was 40.2 ± 5.5%.
`N=C1C=C(N)C(=O)c2[nH]c(=O)ccc21` was tested, and the cell growth was 95.3 ± 55%.
For `CC(C)C1=CC2=CC[C@@H]3[C@](C)(CCC[C@@]3(C)C(=O)O)[C@H]2CC1`, the cell growth was 114 ± 10%.
Work on `COc1ccc2c(NCCCCCCNc3c4ccccc4nc4cc(OC)ccc34)c3ccccc3nc2c1` yielded a cell growth of 13.9 ± 5.5%.
`O=C1C(=O)c2ccccc2C(O)=C1CCCc1ccc(Oc2ccccc2)cc1` was tested, and the cell growth was 87.1 ± 37%.
With `NC1=C(Br)C(=O)c2ncccc2C1=O` the cell growth was 15.3 ± 3.8%.
Work on `COc1cc(/C=C2\S/C(=N/Nc3nc(-c4ccc(Br)cc4)cs3)NC2=O)cc(OC)c1OC` yielded a cell growth of 91.9 ± 19%.
Compound `Clc1cc2nc[nH]c2cc1Cl` has a cell growth of 102 ± 31%.
In the case of `COc1cc2c(c(OC)c1OC)-c1c(cc3c(c1OC)OCO3)CC(C)C(C)(O)C2OC(=O)c1ccccc1` (centres undefined), the cell growth is reported as 130 ± 29%.
`COc1cccc(/C=N\NC(=O)C(C)SC(C)C(=O)N/N=C/c2cccc(OC)c2)c1` (centres undefined) was tested, and the cell growth was 100 ± 33%.
For `Cc1nn(-c2ccccc2)c2c1CC(=O)Nc1ccccc1-2`, the cell growth was 114 ± 32%.
Work on `CN(NC1=NCCO1)c1ccc2ccccc2c1` yielded a cell growth of 117 ± 18%.
With `CC(C)(C)C1CCC2(CC1)CCN(CCCN1CCOCC1)CC2` the cell growth was 119 ± 12%.
`CCN(CC)Cc1cc(N=Nc2c(O)ccc3c(N=Nc4ccc(O)c(CN(CC)CC)c4)c(O)ccc23)ccc1O` showed a cell growth of 70.5 ± 21%.
`CC(C)(C)CC(C)(C)NCC(O)COc1ccc(C(C)(C)c2ccc(OCC(O)CNC(C)(C)CC(C)(C)C)cc2)cc1` (centres undefined) showed a cell growth of 7.1 ± 2.1%.
Work on `O=C(N=Nc1c(O)[nH]c2ccccc12)c1ccccc1O` yielded a cell growth of 105 ± 11%.
Work on `COC(C(=O)C(O)C(C)O)C1Cc2cc3cc(OC4CC(OC5CC(O)C(O)C(C)O5)C(O)C(C)O4)c(C)c(O)c3c(O)c2C(=O)C1OC1CC(OC2CC(OC3CC(O)C(OC)C(C)O3)C(O)C(C)O2)C(O)C(C)O1` (centres undefined) yielded a cell growth of 54.3 ± 53%.
Compound `O=C1C(c2cnc3ccccc3n2)=C(O)c2ccccc21` has a cell growth of 197 ± 48%.
Compound `Cc1ccc(S(=O)(=O)SC/C=C/CSS(=O)(=O)c2ccc(C)cc2)cc1` has a cell growth of 113 ± 25%.
`N#CCCN(CCC#N)c1ccc(/C=C2/N=C(c3cc([N+](=O)[O-])ccc3Cl)OC2=O)cc1` gave a cell growth of 114 ± 40%.
With `COc1cc2cc(c1Cl)N(C)C(=O)C[C@H](OC(=O)[C@H](C)N(C)C(C)=O)[C@]1(C)O[C@H]1[C@H](C)[C@@H]1C[C@@](O)(NC(=O)O1)[C@H](OC)/C=C/C=C(\C)C2` the cell growth was 22.5 ± 4.8%.
Work on `CC(=O)C(N1CCCCC1)C(O)(C(F)(F)F)C(F)(F)F` (centres undefined) yielded a cell growth of 107 ± 38%.
For `COc1ccc(CCN(C)CCCC(C#N)(c2ccc(OC)c(OC)c2)C(C)C)cc1OC` (centres undefined), the cell growth was 115 ± 16%.
`Cc1cn(C2CC(O)C(CO)O2)c(=O)[nH]c1=O` (centres undefined) gave a cell growth of 92.3 ± 10%.
Work on `CCOC(=O)Cc1c(C)c2cc(C(=O)c3ccccc3)c(O)cc2oc1=O` yielded a cell growth of 98 ± 18%.
With `O=C1c2ccccc2C(=O)c2c(O)c(O)cc(O)c21` the cell growth was 25.5 ± 6.6%.
`OC(CBr)C(O)C(O)C(O)CBr` (centres undefined) showed a cell growth of 11.6 ± 4%.
Work on `O=C(O)CC(NC(=O)CP(=O)(O)O)C(=O)O` (centres undefined) yielded a cell growth of 106 ± 16%.
Compound `Nc1ncnc2c1nnn2[C@@H]1O[C@H](CO)[C@@H](O)[C@H]1O` has a cell growth of 23.1 ± 4.4%.
Compound `Cc1cc2c(c3oc(C4(C)OC4C4OC4C)cc(=O)c13)C(=O)c1c(O)c(C3CC(C)(N(C)C)C(O)C(C)O3)cc(C3CC(N(C)C)C(O)C(C)O3)c1C2=O` (centres undefined) has a cell growth of 47.6 ± 40%.
`CN(C)CCOC1(Cc2ccc(F)cc2)CCC(C(C)(C)C)CC1` (centres undefined) was tested, and the cell growth was 109 ± 34%.
